WT yeast gro inh – growth inhibition of WT strain, primary screen, mitochondrial fusion inhibitor project, WT and mutant strains, chemical genetic; 190,000 tested, 2.1% active; mitochondrial fusion phenotypic screen; AID 1362, 2008; inhibition, % at 10 µM; in the data active = inhibition above about 58%; tested in S. cerevisiae
HCT116 bCat-KO – primary screen for growth suppressors in beta-catenin knockout HCT116 cells (colon tumor, human); HCT116 beta-catenin knockout viability, CellTiter-Glo, 60 h; active compounds read low; viability, % at 10 µM; 140,000 tested, 1.5% active;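 active = viability at or under a set limit, the compound median less 4 SD, cut at about 6% in these data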;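 also: 0% = Hyamine 1622 control at 20 µM and 100% = untreated cell control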
PTEN del growth – growth suppression of PTEN-null HCT116, primary screen, cell-based, CellTiter-Glo | HCT116 PTEN-null viability, 60 h; active compounds read low | viability, % at 10 µM | 140,000 tested, 1.2% active | AID 827, 2007;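 active = viability at or below a set limit, 4 SD under the median of all tested compounds, cut at about 3.7% in these data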;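 also: PTEN knockout HCT116 line with beta catenin targeted HCT116 as companion control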
hDAT+cocaine – changed hDAT dopamine uptake under cocaine IC80, either direction, primary screen, cocaine antagonist project, cell-based, LLC-PK1 hDAT, [14C]-dopamine uptake, MLSMR | Sodium-dependent dopamine transporter (Homo sapiens), Q01959 | LLC-PK1 hDAT cells, [14C]-dopamine uptake with cocaine IC80; actives deviate in either direction | B-score at 10 µM | 110,000 tested, 1.3% active;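 active = Z score or B-score, a plate-position-corrected score, falls beyond the plate's 99.7% confidence bounds, in either direction; inactive = both scores lie inside the 99.7% bounds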;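 also: scored against the spread of the other compound wells on the same plate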
Target sequence (Q01959 whole entry, looked up): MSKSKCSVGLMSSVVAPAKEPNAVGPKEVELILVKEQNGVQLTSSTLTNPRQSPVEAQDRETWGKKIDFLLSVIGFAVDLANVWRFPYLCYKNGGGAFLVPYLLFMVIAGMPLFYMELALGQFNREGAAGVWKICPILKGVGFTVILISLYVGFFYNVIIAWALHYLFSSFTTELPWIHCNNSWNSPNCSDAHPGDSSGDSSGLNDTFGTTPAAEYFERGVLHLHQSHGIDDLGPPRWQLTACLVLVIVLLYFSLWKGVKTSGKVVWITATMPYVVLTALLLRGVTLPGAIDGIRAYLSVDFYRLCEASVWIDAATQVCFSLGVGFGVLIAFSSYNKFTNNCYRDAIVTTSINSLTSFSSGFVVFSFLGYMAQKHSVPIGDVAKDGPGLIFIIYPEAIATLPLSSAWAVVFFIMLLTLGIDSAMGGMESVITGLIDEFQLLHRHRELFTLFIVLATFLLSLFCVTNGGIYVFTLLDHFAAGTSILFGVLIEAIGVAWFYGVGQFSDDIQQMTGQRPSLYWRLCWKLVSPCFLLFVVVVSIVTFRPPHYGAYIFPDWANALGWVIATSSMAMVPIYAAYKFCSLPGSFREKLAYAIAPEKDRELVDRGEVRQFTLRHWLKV
The depositor's hits bear a star; . = not tested or not shown. In the library only some 3.6% were active in any assay of this set; here they are far more common.

SMILES	WT yeast gro inh	HCT116 bCat-KO	PTEN del growth	hDAT+cocaine
Cc1ccc(Nc2nc(/N=C/N(C)C)n[nH]2)cc1C	-14	.	.	.
Cc1ccc(C)c(NC(=S)NCCc2ccc(F)cc2)c1	69*	65	62	.
O=C1C(Nc2ccccc2)=C(N2CCCCC2)C(=O)c2ccccc21	6	29	35	-5*
Cc1ccccc1NC(=O)C(C)O/N=C/c1cccc([N+](=O)[O-])c1 (centres undefined)	2	89	81	0.42
Cn1c(SCC(=O)N/N=C/c2ccc([N+](=O)[O-])s2)nnc1-c1ccccc1	81	1.9*	1.6*	.
N=c1c2c(n(Cc3ccc(Cl)c(Cl)c3)c3c1CCC3)CCCC2	72*	11	9	-1.1
O=C(/C(=C/O)N=Nc1ccccc1Cl)c1ccccc1	-6	.	.	.
Cc1cc(C(=O)CSc2nc(N)cc(N)n2)c(C)n1-c1cccc(F)c1	3	90	74	.
CCOc1ccc2nc(C)cc(Nc3ccc4c(c3)OCCO4)c2c1	19	0.7*	0.8*	0.11
Cc1nn(C)c(C)c1CNC(=O)c1cc2n(n1)C(C(F)(F)F)CC(c1cccs1)N2 (centres undefined)	-3	84	96	1.3
C[C@H]1CC[C@H]2C(=O)N3[C@H](c4ccccc4Br)[C@@H](C)CC[C@H]3C(=O)N2[C@@H]1c1ccccc1Br	70*	2.3*	3.0*	.
CCO[C@H]1OC(C(=O)Nc2ccccc2)=C[C@@H](C)[C@@H]1CCCO	-7	.	.	0.036
CC(C)CC1=NN(C(=O)c2ccco2)C(O)(C(F)(F)F)C1 (centres undefined)	7	.	.	.
Cc1nn(Cc2ccccc2)c(Cl)c1C(=O)OCc1nnc(-c2ccc(Cl)cc2)o1	34	94	85	2.6*
Cc1ccsc1/C=C(\C(=O)c1ccc(OC(C)C)cc1)c1nc2ccccc2o1	-4	48	56	.
CCSc1nc(-c2ccccc2)nc(C(Cl)Cl)n1	21	4.2*	2.0*	.
CCCC(C)n1[nH]c(=O)cc1N (centres undefined)	-4	91	98	-2.8*
CCN(CC)c1ccc(C(=S)NCc2ccccc2)cc1	67*	.	.	.
Cc1ccc(-c2nc3cc(Br)cnc3nc2-c2ccc(C)cc2)cc1	77*	.	.	.
CCOc1ccc2nc(C)cc(Nc3cccc([N+](=O)[O-])c3)c2c1	1	1.5*	1.5*	.
CCC(C)(C)NC(=O)C(c1ccc(C)o1)N(Cc1cccs1)C(=O)Cn1nnc2ccccc21 (centres undefined)	48	2.8*	2.4*	0.046
OCCNc1nc(Nc2ccccc2Oc2ccccc2)nc(N2CCCC2)n1	.	.	.	-0.2
COc1ccc(C(O)(C(=O)NNc2ccc(C)cc2)c2cccs2)cc1 (centres undefined)	0	89	80	-7.9*
Cc1nc(-c2cccc3ccccc23)ccc1C(=O)O	-11	98	99	.
Cc1ccccc1C(=O)Nc1cccc(NC(=O)c2ccc(-c3ccc(Br)cc3)o2)c1	7	3.7*	5	.
SMILES	WT yeast gro inh	HCT116 bCat-KO	PTEN del growth	hDAT+cocaine
COc1ccccc1NS(=O)(=O)c1cccc(NC(=O)Nc2cccc(Cl)c2)c1	-9	3.9*	6	.
CC(C)C(c1nnnn1Cc1ccco1)N1CCN(c2cccc(Cl)c2)CC1 (centres undefined)	8	62	54	0.086
Cc1cc(C)cc(Nc2ccc(C(=O)O)cc2N)c1	-5	93	97	1.4
CCNc1sc(S(C)(=O)=O)nc1S(=O)(=O)c1ccc(Cl)cc1	2	.	.	.
O=C(/C=C/C=C/c1ccccc1)CC1(O)C(=O)N(CCc2ccccc2)c2ccccc21 (centres undefined)	60*	71	58	.
O=C1CCCC2=C1C(c1ccco1)Nc1ccc(C(=O)c3ccccc3)cc1N2 (centres undefined)	-5	31	29	3.7*
Cc1ccccc1-c1nnc(NC(=O)c2cc3ccccc3oc2=O)s1	0	97	96	-0.098
Cc1ccccc1NC(=O)N1CCCC(c2nc(-c3ccc(F)cc3)no2)C1 (centres undefined)	4	95	90	3*
Oc1ccc(COCc2ccccc2)c2cccnc12	-1	3.9*	2.3*	-0.85
COc1ccc(Cc2nnc(N/N=C/c3ccc(C)o3)[nH]c2=O)cc1	-4	.	.	.
Oc1c(CN2CCCCC2)cc(COCc2ccccc2)c2cccnc12	1	1.7*	2.2*	0.65
Cn1cccc1Cc1nnc(SCC(=O)Nc2ccc3c(c2)OCCO3)n1CCc1ccccc1	13	76	72	2.5*
CN1CCc2c(sc3ncn4nc(-c5ccccc5O)nc4c23)C1	7	0.8*	0.7*	.
CCC(C)(C)c1ccc(OCCCC[n+]2ccccc2)c(C(C)(C)CC)c1	93*	.	.	.
CCN(CC)c1ccc(C(=O)O)cc1	16	98	89	.
O=C(COc1ccccc1[N+](=O)[O-])N/N=C/C=C/c1ccco1	71*	103	91	.
COc1ccc(-c2c(-c3ccsc3)oc3ccc(N4CCOCC4)cc23)cc1	.	.	.	-0.035
Nc1c(C(=O)NCc2ccc3c(c2)OCO3)c2nc3ccccc3nc2n1CCCN1CCOCC1	-1	1.4*	1.4*	1.1
COc1ccc(C2C3=C(CC(C)(C)CC3=O)Oc3ncn(Cc4ccccc4)c(=N)c32)cc1 (centres undefined)	97*	52	45	1.3
Cc1ccc(S(=O)(=O)NCC(=O)OCC(=O)NCc2ccc(F)cc2)cc1	15	.	.	.
C/C(=N\Nc1nc(N2CCCCCC2)nc(N2CCCCCC2)n1)c1ccccc1	65*	.	.	.
CC(=O)Nc1ccc(N2C(=O)CSC2c2ccccc2[N+](=O)[O-])cc1 (centres undefined)	-8	.	.	.
O=C1C(=O)N(CCN2CCCCC2)c2ccccc21	-3	86	94	-0.66
O=C(NCCNC(=O)c1cc(OCC(F)(F)F)ccc1OCC(F)(F)F)Nc1cccc(C(F)(F)F)c1	-4	51	41	0.16
Cn1cc(C(=O)c2ccc(Cl)cc2Cl)cc1C(=O)N/N=C(\N)COc1cccc(C(F)(F)F)c1	0	5.2*	8	0.25
SMILES	WT yeast gro inh	HCT116 bCat-KO	PTEN del growth	hDAT+cocaine
CC1CCCN(c2c([N+](=O)[O-])c(=O)oc3ccccc23)C1 (centres undefined)	1	96	101	-2.7*
O=C(Nc1ccc(OC(F)(F)F)cc1)Nc1cccc([N+](=O)[O-])c1	80*	2.9*	3.5*	.
O=C(NCc1ccccn1)C1CCN(S(=O)(=O)N2CCC3(CC2)OCCO3)CC1	-11	91	103	.
COc1ccc(CC(CC(=O)O)C(=O)NCc2ccccc2)cc1 (centres undefined)	-10	.	.	.
O=C(O)C1=C[C@H](C2CC2)C[C@H](OCCCCO)O1	-27	.	.	-0.26
O=C(CCCCCN1C(=O)c2ccccc2C1=O)Oc1ccc2c3c(c(=O)oc2c1)CCC3	16	102	101	.
CNS(=O)(=O)c1ccc(NC(=O)Nc2cccc(F)c2)cc1	-7	.	.	.
CC1(C)CC(=O)C2=C(C1)Oc1ncn(Cc3ccco3)c(=N)c1C2c1ccccc1 (centres undefined)	-10	78	71	0.8
CCCC(=O)NC(c1ccccc1OC)c1ccc2cccnc2c1O (centres undefined)	8	.	.	.
CCc1ccc(NC(=O)C(=O)NCCOc2ccccc2Cl)cc1	10	.	.	.
O=C(O)CCC(=O)Nc1ccc(NC(=O)c2ccc(Cl)cc2Cl)c(Cl)c1	-2	.	.	.
COc1cc(OC)c2c(-c3ccccc3)cc(=O)oc2c1C(CCN1CCCCC1)c1ccc2c(c1)OCO2 (centres undefined)	.	.	.	0.49
Cc1ccc(Cn2ccc(NC(=O)c3nn(C)cc3[N+](=O)[O-])n2)cc1	-13	5.0*	2.6*	.

Source: PubChem
